Most compounds without a hit are left out; they make up all but 1.8% or so of the library.
PABP FP inh: PABP-poly(A) binding inhibition. calls only at 35 µM. 290,000 compounds, 1% hits. PABP-poly(A) RNA binding, fluorescence polarization;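 note: calls also rest on retests at 20 µM and on dose response follow-up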
eIF4H FP inh: inhibitors of RNA binding by human eIF4H | eIF4H fluorescence polarization binding assay | inhibition, % at 35 µM | 290,000 compounds, 0.94% hits | AID 2012;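 note: calls also rest on retests at 20 µM and on dose response follow-up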
MEX-5 binding: C. elegans MEX-5 TCR-2 RNA binding activity | Q9XUB2 | MEX-5/FITC-TCR2 RNA binding, fluorescence polarization; hits give low values | activity score (negative = inhibition of binding), % at 10 µM | 300,000 compounds, 0.38% hits | AID 1832;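 active = inhibition past about -25% in most replicates, and total fluorescence under double the plate's negative control median, limit read from the data; inconclusive = replicates evenly split on the limit, or fluorescence at least double controls; inactive = too little inhibition in most replicates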;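 note: 0% = DMSO and -100% = 5 µM competing unlabeled TCR2 RNA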
PABP1 MLLE inh: inhibitors of microRNA-mediated deadenylation, human PABP1 MLLE binding; P11940; 360,000 compounds, 0.36% hits; inhibition, % at 20 µM; GST-MLLE / FITC-PAM2 fluorescence polarization; AID 588489; in the data active = inhibition above about 35%, passing the limit was not always enough;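 note: plate controls were DMSO wells with GST-MLLE for no effect and wells lacking GST-MLLE protein for full effect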
EBV gp42 block: blocks Epstein-Barr virus glycoprotein 42 binding | inhibition, % (tested at 21.74 µM) | 220,000 compounds, 0.42% hits | Fluorescence polarization binding assay, mP read-out | Q1HVG2 | AID 1085; in the data active = inhibition above about 50%
Target sequence (Q1HVG2 whole entry, looked up): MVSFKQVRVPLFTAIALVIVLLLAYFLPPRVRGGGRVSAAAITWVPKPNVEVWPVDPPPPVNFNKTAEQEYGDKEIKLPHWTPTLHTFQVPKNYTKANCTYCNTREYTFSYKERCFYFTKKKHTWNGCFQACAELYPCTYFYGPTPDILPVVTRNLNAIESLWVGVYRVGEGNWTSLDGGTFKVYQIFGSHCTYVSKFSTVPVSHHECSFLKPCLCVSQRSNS
An asterisk follows results filed as active; i = inactive; ? = inconclusive; nt = not tested or not shown; + = active, no number. Unless noted, the rule behind the calls is not given here.

SMILES	PABP FP inh	eIF4H FP inh	MEX-5 binding	PABP1 MLLE inh	EBV gp42 block
COc1ccc2nc3ccccc3nc2c1NC(=O)c1ccc(Cl)cc1Cl	i	?	-53*	i	25
COc1cc(/C=C2/C(=O)NN(c3cccc(C)c3)C2=O)cc([N+](=O)[O-])c1O	i	11	-27*	-4	-2
CC1=C(C(=O)OCCOC(C)C)C(c2cc3c(cc2Br)OCO3)C2=C(CCCC2=O)N1 (stereo not drawn)	i	10	0	67*	-12
CC1CCN(CC(O)COC2CC(C)CC(C)(C)C2)CC1 (stereo not drawn)	nt	nt	1	1	nt
CCC(=O)/C=C1/Sc2ccc(OC)cc2N1CCO	i	-6	0	45*	-16
Cc1ccc(NC2=CC(=O)CC(C)(C)C2)c(N)c1	+	82*	0	6	0
CC(=O)c1ccc(OCC(C)C)c(Cc2c(O)nc(N)[nH]c2=O)c1	i	-2	0	-2	-13
CC(=O)c1c(C)[nH]c(=S)c(C#N)c1-c1ccc(Cl)cc1	i	-7	1	12	-3
O=Cc1ccc(OC(=O)c2cc(Cl)nc3ccccc23)cc1	i	-4	1	36*	-7
c1coc(-c2nc(-c3ccco3)c(-c3ccco3)nc2-c2ccco2)c1	+	85*	3	10	63*
CCN(CC)c1ccc(/C=N/NC(=O)c2nnn(-c3nonc3N)c2CN(C)C2CCCCC2)cc1	nt	nt	nt	13	nt
CCCCN(C)c1c(C)nc2ccc(C(=O)Nc3ccc(OC)c(OC)c3)cn12	nt	nt	nt	3	nt
O=C1NC2=C(C(=O)CCC2)C(c2ccccc2Cl)N1 (stereo not drawn)	i	-2	1	-3	nt
O=C(O)CCN1C(=O)/C(=C/c2ccc(-c3nc4ccccc4s3)o2)SC1=S	?	?	?	-92	-1
CN(CC(=O)NCc1ccccn1)S(=O)(=O)c1ccc(Br)cc1	i	-14	-26*	-4	0
CN(C)c1ccc(N=Cc2nc(-c3ccccc3)oc2OC(=O)c2ccccc2)cc1	i	-7	-19	-33	-1
O=C(O)Cc1c[nH]c2ccccc12	nt	nt	0	1	nt
CCc1nc2ccc(C(=O)Nc3ccc(NC(C)=O)cc3)cn2c1N(CCC(C)C)CCN(C)C	nt	nt	nt	-10	nt
COc1ccc(Cc2c(-c3ccccc3)nc3c4ccccc4ccn23)c(C)c1	nt	nt	nt	-15	nt
NC(=O)C1CCN(C(=O)c2ccc(Cl)c(NC(=O)c3cccs3)c2)CC1	nt	nt	nt	-16	nt
O=c1[nH]c(CSc2ncccn2)nc2c1cnn2-c1ccccc1	i	6	-26*	-7	1
CN(C)c1c2ccccc2nc2c(F)c(F)c(F)c(F)c12	i	-1	2	22	-74
COc1ccc(NC(=O)/C(C#N)=C/c2ccc(-c3ccc(Cl)c(C(=O)O)c3)o2)cc1	i	1	1	-6	nt
N#CC1=C(N)C(C#N)(C#N)C(c2ccncc2)C2CN(C(=O)OCc3ccccc3)CC=C12 (stereo not drawn)	+	75*	0	13	-23
O=c1cnn([C@@H]2O[C@H](CO)[C@@H](O)[C@H]2O)c(=O)[nH]1	i	-6	2	0	-3
SMILES	PABP FP inh	eIF4H FP inh	MEX-5 binding	PABP1 MLLE inh	EBV gp42 block
O=C(O)CCCN1C(=O)C(=O)/C(=C(/O)c2ccc(Cl)cc2)C1c1ccccc1 (stereo not drawn)	i	-2	-2	51*	-3
O=C(C[n+]1cc(Br)cc2ccccc21)c1ccc(Br)cc1	+	81	0	-33	nt
C=CCn1c(=O)c(C(=O)Nc2ncccc2C)c(O)c2ccccc21	nt	nt	nt	14	nt
O=C(O)c1[nH]c(-c2ccccc2)c2c1C(=O)N(C1CC1)C2=O	nt	nt	nt	-2	nt
CC[n+]1c(/C=C/Nc2ccccc2)sc2ccccc21	+	-1	-2	-105	-48
CC(NC(=S)Nc1ccccc1C(F)(F)F)C1CC2CCC1C2 (stereo not drawn)	i	-5	2	46*	5
CN(C)CCC#CC(O)(c1ccccc1)c1ccccc1	+	6.6*	1	4	-9
CC(=O)N1CCC2(CC1)C/C(=N\NC(=S)Nc1ccccc1C)c1cc(O)ccc1O2	i	8.5*	2	36	0
COc1cc(O)cc2cc3c(c(O)c12)C(=O)CC(C)(O)O3 (stereo not drawn)	+	72*	nt	45*	33
COc1ccccc1N1N=C(C(=O)c2ccccc2)C2C(=O)N(c3ccc(Br)cc3)C(=O)C21 (stereo not drawn)	?	?	?	-32	17
Cc1ccc(NC(=O)CN2C(=O)/C(=C3\SC(=S)N(C4CCS(=O)(=O)C4)C3=O)c3ccccc32)cc1 (stereo not drawn)	i	-4	nt	29	105*
NS(=O)(=O)c1ccc(NC(=S)NC(=O)/C=C/c2ccco2)cc1	i	85*	?	4	-4
CCc1cnc(Nc2nc(C(N)Cc3ccc(F)cc3)cs2)nc1 (stereo not drawn)	nt	nt	nt	11	nt
COc1ccccc1NC(=S)NC(=O)/C=C/c1ccco1	+	77	4	-1	7
Cc1cccc(N2CCN(C(=O)c3[nH]c(C(F)(F)F)nc3-c3ccccc3)CC2)c1C	nt	nt	nt	6	nt
CCc1nc(SCC(=O)c2ccccc2)c2ccccc2n1	i	4	2	41*	-21
COCCNc1ncnc2c1ncn2[C@H]1CN(Cc2ccccc2)C[C@@H](CO)O1	nt	nt	nt	5	nt
CS(=O)(=O)Nc1ccc(C2=NN(S(=O)(=O)c3ccc(F)cc3)C(c3ccco3)C2)cc1 (stereo not drawn)	i	+	-4	-30	-3
O=C(/C=C/c1ccco1)NCC1CCCO1 (stereo not drawn)	i	13	-2	10	-7
CC(=O)Nc1cc(-c2cccc(CO)c2)cn2c(-c3ccc(F)cc3)cnc12	nt	nt	nt	3	nt
COc1ccc(/C=N/NC(=O)Cn2c(Cc3ccc(OC)c(OC)c3)nc3ccccc32)cc1	+	+	nt	4	-4
COc1cc2sc3cc(NCC[C@@H]4CCCN4C)ccc3c(=O)c2cc1OC	nt	nt	nt	-26	nt
O=C1NC(=O)C2C3OC(C(Br)C3Br)C12 (stereo not drawn)	nt	nt	nt	-2	nt

Screens from PubChem.
